# Laboratory results from publication PMC5540273 (PLoS ONE, 2017).
# Key:
# Settings in all cases: concentration: 1 μM, replicates: in singlicate; n = 1
# [1] = system: EPHA7
# [2] = system: EPHA8
# [3] = system: EPHB1
# [4] = system: EPHB2
# [5] = system: EPHB3
# [6] = system: EPHB4
# [7] = system: EPHB6
# [8] = system: ERBB2
# [9] = system: ERBB3
# [10] = system: ERBB4
# [11] = system: T1, ERK1
# T1 construct: gene MAPK3
# [12] = system: T2, ERK2
# T2 construct: gene MAPK1
# [13] = system: T3, ERK3
# T3 construct: gene MAPK6
# [14] = system: T4, ERK4
# T4 construct: gene MAPK4
# [15] = system: T5, ERK5
# T5 construct: gene MAPK7
# [16] = system: T6, ERK8
# T6 construct: gene MAPK15
# [17] = system: ERN1
# [18] = system: T7, FAK
# T7 construct: gene PTK2
# [19] = system: FER
# [20] = system: FES
# 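Also: KINOMEscan kinase panel screen.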
SMILES,%Inh [1],%Inh [2],%Inh [3],%Inh [4],%Inh [5],%Inh [6],%Inh [7],%Inh [8],%Inh [9],%Inh [10],%Inh [11],%Inh [12],%Inh [13],%Inh [14],%Inh [15],%Inh [16],%Inh [17],%Inh [18],%Inh [19],%Inh [20]
Cc1cccc(Nc2nc(N[C@H]3CCCC[C@H]3N)ncc2C(N)=O)c1.Cl [GSK986310],21%,9%,32%,25%,15%,4%,17%,20%,0%,21%,8%,27%,27%,49%,0%,0%,2%,12%,84%,0%
Cl.O=C(Nc1ccc(Oc2ccc3[nH]c(NC(=O)c4ccco4)nc3c2)cc1)Nc1cc(C(F)(F)F)ccc1F [GW683134],86%,99.5%,70%,72%,24%,60%,93.7%,9%,0%,29%,0%,0%,0%,14%,0%,82%,0%,0%,0%,0%
CNc1nccc(-c2ccc3c(N)n[nH]c3c2)n1 [GSK2206003],9%,18%,5%,0%,5%,2%,11%,50%,8%,31%,3%,0%,0%,32%,9%,28%,4%,0%,25%,1%
COc1cc(Nc2nccc(N3CCC(NC(=O)Nc4ccc5c(c4)OCO5)C3)n2)cc(OC)c1OC (centres unmarked) [GSK1379766],0%,3%,7%,0%,6%,0%,97.6%,0%,0%,31%,0%,0%,0%,0%,0%,0%,0%,0%,11%,0%
CN(c1ccc(NC(=O)Nc2cccc(Cl)c2)cc1)c1ccnc(N)n1.Cl [GW830707],40%,22%,34%,36%,62%,61%,76%,0%,17%,29%,0%,12%,0%,0%,0%,6%,32%,15%,9%,19%
CN(C)CCOc1ccc(-c2cc(-c3ccc(Cl)c(O)c3)c(-c3ccncc3)[nH]2)cc1.Cl.Cl [SB-684387],2%,4%,10%,15%,15%,23%,34%,32%,23%,32%,0%,0%,0%,40%,13%,7%,39%,0%,10%,10%
Cc1cccc(Nc2nc(NCCN)ncc2C(N)=O)c1 [GSK1292139],52%,58%,1%,0%,0%,0%,50%,4%,0%,10%,0%,0%,79%,33%,0%,0%,16%,5%,49%,0%
Cl.Cl.NCC(NC(=O)c1cc(-c2cccnc2)c(-c2ccnc3[nH]ccc23)s1)c1ccccc1 (centres unmarked) [GSK1323434],17%,33%,23%,22%,0%,18%,21%,58%,1%,48%,0%,8%,3%,33%,0%,16%,6%,0%,50%,44%
COc1cccc(-c2nc(-c3ccccc3)[nH]c2-c2ccncc2)c1 [SB-610250],9%,25%,16%,0%,24%,0%,22%,31%,20%,0%,0%,0%,4%,21%,14%,0%,20%,0%,0%,0%
Cc1cc(-c2ccnc(Nc3cccc(C#N)c3)n2)cc(C)c1O [GSK1440913],18%,21%,18%,19%,18%,16%,90.3%,27%,7%,0%,0%,0%,75%,1%,0%,99.1%,0%,0%,7%,28%
